{"source": "ChEMBL document CHEMBL3433997", "about": "“St. Jude Leishmania screening dataset” (2016)"}
{"biological_target": "Glucose transporter (Leishmania mexicana) (UniProt O61059)", "experiment": "ST_JUDE_LEISH: Cytotoxicity at 2uM final concentration against transgenic Leishmania Mexicana promastigotes LmGT2 that are glucose transport deficient and complemented with the L. Mexicana glucose transporter 2. Activity is measured by DNA content using SYBR green in vitro", "type": "functional", "units": {"inhibition": "%"}}
{"smiles": "CC(=O)Nc1ccc(S(=O)(=O)Nc2ccc(Nc3nc(C)cc(N(C)C)n3)cc2)cc1", "inhibition": 2.61}
{"smiles": "OC(CNC1CCCCC1)Cn1c2ccccc2c2ccccc21", "note": "(stereo not given)", "inhibition": 3.35}
{"smiles": "COc1ccc(-c2csc(NC(=O)CCC(=O)O)n2)cc1OC", "inhibition": 3.83}
{"smiles": "CCOC(=O)/C(=N\\OC(C)(C)C(=O)NCc1ccc(O)c(O)c1)c1csc(NC(c2ccccc2)(c2ccccc2)c2ccccc2)n1", "inhibition": -1.17}
{"smiles": "CCc1ccc(Cc2cnc3nc(N)nc(N)c3c2C)cc1", "inhibition": 8.26}
{"smiles": "CC(C)Nc1nc(NCCc2c[nH]cn2)nc(NCc2ccc(Cl)c(Cl)c2)n1", "inhibition": -0.25}
{"smiles": "COc1cccc(Cc2c(C)nc3nc(N)nc(N)c3c2C)c1", "inhibition": -0.24}
{"smiles": "O=C(/C=C/c1ccccc1Cl)Nc1ccc(Br)c(OCCN2CCC(O)(c3ccccc3)CC2)c1", "inhibition": -0.34}
{"smiles": "CC(=O)Nc1ccc(OCCN(Cc2ccccc2C(F)(F)F)c2ccc(C#N)c(C(F)(F)F)c2)cc1", "inhibition": 28.2}
{"smiles": "COCCN(CCOC)c1ncc(-c2ccsc2)c(-c2nc(C)c(C)s2)n1", "inhibition": 1.83}
{"smiles": "O=C(/C=C/c1ccc(Cl)c(Cl)c1)NCCCCCN1CCCN(C(=O)Nc2ccc(F)c(Cl)c2)CC1", "inhibition": 3.64}
{"smiles": "O=C(NCCCCN1CCC(c2cccc3ccccc23)CC1)c1ccc(-c2ccc(C(F)(F)F)cn2)cc1", "inhibition": 1.69}
{"smiles": "CC(C)c1ncc(-c2ccncc2)c(C2CCC(CNC(=O)c3cccnc3)CC2)n1", "note": "(stereo not given)", "inhibition": 1.81}
{"smiles": "CCCCCCCN1CCC(CC(=O)Nc2ccnc3ccc(OC)cc23)C(CC)C1", "note": "(stereo not given)", "inhibition": -0.31}
{"smiles": "O=C(NCCOc1ccccc1)[C@H](Cc1ccccc1)Nc1ccnc(NCC2CCCCC2)n1", "inhibition": 0.92}
{"smiles": "Cc1cnc(C(=O)Nc2cccc(-c3cccc(-c4nc5cc(F)ccc5[nH]4)c3)c2)cn1", "inhibition": 5.18}
{"smiles": "Oc1ccc(CN2CCC(NCc3cccc4ccccc34)CC2)cc1", "inhibition": 9.93}
{"smiles": "CC1c2cccc(O)c2CCN1CCc1ccc(Cl)c(Cl)c1", "note": "(stereo not given)", "inhibition": 5.5}
{"smiles": "CC(=O)Nc1cccc(-c2cnc(N)c3cc(-c4ccc5c(c4)OCO5)ccc23)c1", "inhibition": 5.76}
{"smiles": "O=C(Nc1ccc2c(c1)CCN(C1CCC1)CC2)c1ccc(-c2cn3ccccc3n2)cc1", "inhibition": 3.48}
{"smiles": "Cc1c[nH]c2cc(/C=C/C(=O)NC3CCC(CCN4CCc5ccc(C#N)cc5CC4)CC3)ccc12", "note": "(stereo not given)", "inhibition": 2.01}
{"smiles": "CN1CCCC(CN2CCN(Cc3cccc(-c4ccc(-c5nc6cc(C(F)(F)F)ccc6[nH]5)cc4)c3)CC2)C1", "note": "(stereo not given)", "inhibition": 1.86}
{"smiles": "COc1cccc(C2(c3cccc(OC)c3)N=C(N)N(CCCc3ccccc3)C2=O)c1", "inhibition": -2.44}
{"smiles": "O=C(NCCc1ccc(Cl)c(Cl)c1)[C@@H]1CCCN1C(=O)c1ccc(O)c(-c2cccc(C(F)(F)F)c2)c1", "inhibition": -2.44}
{"smiles": "CN(C)CCCOc1cccc(CCNCc2cccc(Oc3ccc(Cl)cc3)c2)c1", "inhibition": 0}
{"smiles": "Cc1cc(C)c2c(c1)C(=NO)CCN2", "inhibition": -0.32}
{"smiles": "O=C(Nc1ccc(CN2CCCCC2)cc1)c1ccc(COc2ccc([N+](=O)[O-])cc2)o1", "inhibition": 0.44}
{"smiles": "COc1cc2c(OC)cccc2cc1CNCCCCCCNCc1cc2cccc(OC)c2cc1OC", "inhibition": -0.11}
{"smiles": "CN(C(=O)c1ccccc1)C1c2cc(C#N)ccc2OC(C)(C)C1O", "note": "(stereo not given)", "inhibition": 0.38}
{"smiles": "O=C(NC1CC1)c1ccc(N2CCC(Cc3ccccc3)CC2)c([N+](=O)[O-])c1", "inhibition": 3.45}
{"smiles": "Oc1cc(NC[C@@H]2CCC[C@@H]2NCc2ccc(Cl)c(Cl)c2)nc2ccccc12", "inhibition": 7.45}
{"smiles": "O=C(O)C1CC(=O)N(c2ccc(Cl)cc2)C1", "note": "(stereo not given)", "inhibition": -1.26}
{"smiles": "NC(=O)c1cccc(CN2Cc3ccccc3OC3(CCN(Cc4c[nH]c5cnccc45)CC3)C2)c1", "inhibition": 0.09}
{"smiles": "O=C(NCCN1CCCC1)c1cccc(Nc2nccc(Nc3ccc(Oc4ccccc4)cc3)n2)c1", "inhibition": 2.53}
{"smiles": "O=C(Nc1ccccc1Cl)N(Cc1cc(Cl)cc(Cl)c1)CC(O)COc1ccc(Cl)c(F)c1", "note": "(stereo not given)", "inhibition": -2.7}
{"smiles": "CCN1CCc2nc3ccccc3c(C(=O)Nc3ccc(C#N)cc3)c2C1", "inhibition": -1.04}
{"smiles": "CC1(C)N=C(N)N=C(N)N1c1cc(Cl)c(Cl)cc1Cl", "inhibition": -3.01}
{"smiles": "CN1CC[C@@H](Oc2cc(Nc3nc(-c4ccc(C#N)cc4)cs3)ccc2Cl)C1", "inhibition": 4.06}
{"smiles": "Cc1cccc2nc(-c3ccc(-c4cccc(CN5CCN(CCN6CCOCC6)CC5)c4)s3)[nH]c12", "inhibition": 0.64}
{"smiles": "Cc1nc(N)nc(N)c1CCCOc1ccccc1Cl", "inhibition": 5.78}
